Consider 94 molecules from PubChem BioAssay AID583 (Sanford-Burnham Center for Chemical Genomics, 2007).

Values joined by “and” are separate entries in the source; they are usually repeats but may differ in a detail not shown here. Identical values can stand only once. Hit rate of the full screen: of about 140,000 compounds, about 80 (0.06%) were called active. Cut-off read from the data, not from the text of the source: active = displacement above about 50%; inactive = the rest. For the sample, actives were picked, then their nearest neighbours and some compounds at random. The source holds several records for some structures; these can differ, active in one and inactive in another.

The target of the test is Heat shock 70 kDa protein 1A (Homo sapiens) (UniProt P0DMV8). As to the kind of experiment: small molecules displacing fluorescent ligand from Hsp70 – biochemical, fluorescence polarization, primary screen (AID 583).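 Note: plate controls were vehicle for no effect and reference ligand for full effect.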 The note with it: Hsp70 fluorescence polarization probe displacement, mP; at 20 µM; stronger effect = higher value.
Heat shock 70 kDa protein 1A (Homo sapiens), sequence (P0DMV8 whole entry, looked up): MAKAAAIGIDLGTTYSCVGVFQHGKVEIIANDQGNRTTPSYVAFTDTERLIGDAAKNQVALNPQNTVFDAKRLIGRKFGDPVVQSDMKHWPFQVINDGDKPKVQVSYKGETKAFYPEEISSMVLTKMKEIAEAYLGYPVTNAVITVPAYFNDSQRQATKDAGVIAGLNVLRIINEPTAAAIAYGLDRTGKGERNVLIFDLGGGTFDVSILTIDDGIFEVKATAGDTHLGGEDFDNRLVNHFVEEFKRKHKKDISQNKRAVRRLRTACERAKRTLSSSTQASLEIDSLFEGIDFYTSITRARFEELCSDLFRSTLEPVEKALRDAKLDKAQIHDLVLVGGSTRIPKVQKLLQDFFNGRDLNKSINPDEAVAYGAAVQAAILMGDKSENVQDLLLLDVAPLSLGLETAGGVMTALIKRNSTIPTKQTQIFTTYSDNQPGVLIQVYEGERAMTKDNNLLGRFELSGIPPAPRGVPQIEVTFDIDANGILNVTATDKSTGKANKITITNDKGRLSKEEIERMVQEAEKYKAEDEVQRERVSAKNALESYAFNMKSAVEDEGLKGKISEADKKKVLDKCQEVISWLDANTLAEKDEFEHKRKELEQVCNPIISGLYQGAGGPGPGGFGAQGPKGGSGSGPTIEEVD
`O=C1NC(=O)N(c2ccc(Cl)cc2)C(=O)/C1=C/c1ccc(I)o1`: the displacement is 15.2% (inactive).

Regarding `Cc1ccc(NC(=O)c2ccccc2O)cc1`, the displacement was 2.2% (inactive).

As to `Cc1ccc(C(=O)O/N=C(\N)c2ccccn2)cc1`, the displacement was 0.2% (inactive).

With `O=C1C2CC=C(c3ccccc3)CC2C(=O)N1c1ccc(Br)cc1` (centres undefined), the displacement was 60.4% (active).

Turning to `Cc1ccc(NC(=O)c2ccccc2Br)cc1`, the displacement was 1.9% (inactive).

As to `S=c1[nH]nc(-c2cccc(Cl)c2)n1-c1ccccc1`, the displacement was 4% (inactive).

For the molecule `O=C(CCc1ccccc1)Oc1ccc(Cl)cc1`, the displacement is 0.9% (inactive).

With `O=C(O)c1ccc(CN2CCOCC2)cc1`, the displacement is 0% (inactive).

Consider `O=C(Nc1ccc2nc(-c3cccs3)c(-c3cccs3)nc2c1)NC1CC1`, for which the displacement is 2.3% (inactive).

Turning to `O=C1NC(=S)N(c2ccccc2F)C(=O)/C1=C/c1ccc(OCc2cccc(C(=O)O)c2)cc1`, the displacement is 51.5% (active).

Regarding `CC(=O)NS(=O)(=O)c1ccc(NC(=O)c2ccc([N+](=O)[O-])cc2)cc1`, the displacement is 6.8% (inactive).

Take `CCOc1ccc(N2C(=O)NC(=O)/C(=C\c3ccc(I)o3)C2=O)cc1`: the displacement is 0.7% (inactive).

Consider `COC(=O)c1ccc(C(=O)OC)c(NC(=O)CSc2nnc(-c3ccccc3Cl)o2)c1`, for which the displacement is 1.6% (inactive).

`Cc1c(O)ccc2c1oc(=O)c1ccccc12`: the displacement is 2.3% (inactive).

In the case of `CC(=O)NS(=O)(=O)c1ccc(NC(=O)c2ccccc2F)cc1`, the displacement was 6% (inactive).

For the molecule `NC1=NC(=O)/C(=C\c2ccc(-c3ccc([N+](=O)[O-])cc3)o2)S1`, the displacement is -5.8% (inactive).

Turning to `Nc1nnn(Cc2ccccc2)n1`, the displacement was -0.8% (inactive).

As to `O=C1C=CC2=C3Oc4c(ccc5cc(O)ccc45)C(c4ccccc4C(=O)O)C3C=CC2=C1` (centres undefined), the displacement was 60.9% (active).

Turning to `COc1cccc(CN(CC2CCCO2)S(=O)(=O)c2ccc(S(=O)(=O)NCC3CCCO3)cc2)c1OC` (centres undefined), the displacement is -2.5% (inactive).

For the molecule `O=C(c1ccc(N2CCN(C(=O)c3ccccc3Br)CC2)cc1)c1cccc(F)c1`, the displacement is 83.6% (active).

For `COCC(=O)Nc1nc(-c2ccccc2)c(C)s1`, the displacement is -1.9% (inactive).

On to `O=C(O)CCCN1C(=O)/C(=C/c2cccc(Br)c2)SC1=S`, for which the displacement is 6.7% (inactive).

As for `CCOC(=O)c1c(C)nc(-c2ccccc2)nc1NC(C)=O`, the displacement is 0.2% (inactive) and 7.4% (inactive).

Consider `COc1ccccc1/C=N/NC(=O)C(=O)NCc1ccccn1`, for which the displacement is -2.8% (inactive).

In the case of `Cc1ccc(C)n1-c1ccc(CC(=O)O)cc1`, the displacement is 23.3% (inactive).

Take `Cc1cc(NC(=O)c2ccc(-c3cccc(Cl)c3)o2)ccc1NC(=O)c1ccco1`: the displacement was -0.3% (inactive).

Take `O=c1c2ccccc2nnn1CSc1nnc(-c2cccc(S(=O)(=O)N3CCCCC3)c2)o1`: the displacement is -0.1% (inactive).

Regarding `Cc1c(C#N)c2nc3ccccc3n2c(=O)/c1=C\c1c(O)n(-c2ccc(Br)cc2)[nH]c1=O`, the displacement was 24.7% (inactive).

Consider `CC(=O)NS(=O)(=O)c1ccc(NC(=O)c2ccc([N+](=O)[O-])c(C)c2)cc1`, for which the displacement was 61.3% (active).

`COCCOC(=O)c1ccc(NC(=O)COc2cc(C)c(Cl)c(C)c2)cc1`: the displacement was 0.2% (inactive).

For the molecule `Cc1ccc(C)n1-c1ccc(Br)cc1C(=O)O`, the displacement was 7.4% (inactive).

As for `Cc1nc(=O)c(-c2ccccc2)c(C)n1-c1ccc(O)c(C(=O)O)c1`, the displacement was -3.3% (inactive).

`CN(C)c1ccc(/C=N/N=C2/NC(=O)C(Cc3ccc(Cl)cc3)S2)cc1` (centres undefined): the displacement was -3.1% (inactive).

Turning to `COc1cccc(C(=O)CSc2nnc(COc3cccc4cccnc34)o2)c1`, the displacement is 3.7% (inactive).

Regarding `Cc1ccc(C)n1-c1ccc(SCC(=O)O)cc1`, the displacement was 100% (active).

In the case of `Cc1cc(C(=O)O)ccc1-n1c(C)ccc1C`, the displacement was 61.3% (active) and 37.4% (inactive).

For the molecule `O=C(NC1CC2CCCC(C1)N2C(=O)NC1CCCCC1)c1ccccc1` (centres undefined), the displacement was 0.4% (inactive).

Consider `Cc1cc(N)ccc1-n1c(C)ccc1C`, for which the displacement is -2.7% (inactive).

In the case of `CCN1C(=O)/C(=C\c2ccc(OCc3ccccc3Cl)cc2)SC1=S`, the displacement was -2.5% (inactive).

Regarding `O=[N+]([O-])c1cc(-c2nnc(-c3ccc(Br)o3)o2)cc([N+](=O)[O-])c1`, the displacement was 0.4% (inactive).

As for `COc1cc(NC(=O)c2ccc3c(c2)OCCO3)ccc1NC(=O)c1ccco1`, the displacement was -0.4% (inactive).

In the case of `Cc1ccc(C)n1-c1ccc(Cl)c(C(=O)O)c1`, the displacement was 83.5% (active).

As for `Cc1ccc(N2C(=O)NC(=O)/C(=C\c3ccc(I)o3)C2=O)cc1`, the displacement was 6.1% (inactive).

In the case of `COC(=O)c1ccc(/C=C2\SC(=S)N(C(Cc3ccccc3)C(=O)O)C2=O)cc1` (centres undefined), the displacement was -0.2% (inactive).

For the molecule `CCOc1cccc(=[O+]CC)c2c(C)oc(C)c12`, the displacement was 80.7% (active).

As for `Cc1csc(NC(=O)c2ccc([N+](=O)[O-])cc2Cl)n1`, the displacement is 5.8% (inactive).

On to `O=C(O)C1Nc2c(C(=O)N3CCOCC3)cccc2C2C=CCC12` (centres undefined), for which the displacement is 17.9% (inactive).

In the case of `Cc1c(C(=O)Nc2ccc3oc(-c4ccc(Cl)cc4Cl)nc3c2)cccc1[N+](=O)[O-]`, the displacement was -1.5% (inactive).

Turning to `COc1ccc(C2c3c(oc4ccccc4c3=O)C(=O)N2CC2CCCO2)cc1` (centres undefined), the displacement was -2.4% (inactive).

Take `Cc1ccc(-c2ccccc2)n1-c1ccc(Cl)c(C(=O)O)c1`: the displacement is -4% (inactive).

`CC(C)Oc1c(I)cc(I)cc1/C=C(/C#N)c1nc2ccccc2[nH]1`: the displacement was -0.1% (inactive).

With `O=C(Cn1nc(C(=O)O)c2ccccc2c1=O)NCC1CCCO1` (centres undefined), the displacement is -0.7% (inactive).

In the case of `COc1cccc(-c2nc3ccccc3c(=O)o2)c1`, the displacement was -0.1% (inactive).

Regarding `O=C1NN(c2ccc(F)c(Cl)c2)C(=O)/C1=C\c1ccc(-c2cccc(C(=O)O)c2)o1`, the displacement is 5.7% (inactive).

As to `Cc1cccc(N2C(=O)NC(=O)/C(=C/c3ccc(N(C)C)c(Br)c3)C2=O)c1`, the displacement was 0.9% (inactive).

`CCOC(=O)c1c(C)nc(-c2ccccc2)nc1NC(=O)c1ccccc1`: the displacement is -1.8% (inactive).

Take `O=C(NC1CC1)C1CCCN(C(=O)Nc2ccc(F)cc2)C1` (centres undefined): the displacement was -7.5% (inactive).

For `Cc1ccc(C)n1-c1ccc(C(=O)O)cc1`, the displacement was 16% (inactive).

Turning to `O=C(NCCc1ccccc1)c1cnc2sccn2c1=O`, the displacement is -1.6% (inactive).

Turning to `CC(=O)OC(/C(O)=C(\C#N)c1nc2ccccc2[nH]1)c1ccccc1` (centres undefined), the displacement was -1.2% (inactive).

As for `COc1ccc(OC)c(NC2=NC3(CCCC3)N=C(N)N2)c1`, the displacement is 0.2% (inactive) and -1.2% (inactive).

Take `O=C1NC(=O)N(c2ccccc2F)C(=O)/C1=C/c1ccc(OCc2cccc(C(=O)O)c2)cc1`: the displacement is 0.2% (inactive).

In the case of `O=C1NC(=S)N(c2ccccc2F)C(=O)/C1=C/c1ccc(Sc2ccccc2)o1`, the displacement is 0.9% (inactive).

Regarding `Cc1c(Cl)ccc2c1NC(C(=O)O)C1CC=CC21` (centres undefined), the displacement is 95.7% (active).

Consider `CCN(CC)CCn1c2ccccc2n2cc(C(C)(C)C)nc12`, for which the displacement was 0% (inactive).

As to `O=C1N=C(N=Nc2c(O)[nH]c3ccccc23)S/C1=C/c1ccc(Br)cc1`, the displacement is 82.1% (active).

Turning to `CC1(C)C2CCC1(C)C(NC(=O)C1CC3c4ccccc4C1c1ccccc13)C2` (centres undefined), the displacement is 1.1% (inactive).

For the molecule `CCN(CC)S(=O)(=O)c1ccc2oc(Nc3ccc4c(c3)OCCO4)nc2c1`, the displacement was 0.7% (inactive).

As to `O=C(N=Nc1c(O)n(Cc2ccccc2)c2ccccc12)c1ccccc1O`, the displacement was 2.1% (inactive).

On to `Cc1ccc(NC(=O)c2ccccc2NC(=O)Cc2cccs2)cc1C`, for which the displacement is 3.6% (inactive).

Consider `CC(C)OC(=O)c1c(NC(=O)c2cccnc2)sc2c1CCCCC2`, for which the displacement was 80.1% (active).

As for `O=C(O)C1Nc2c(Cl)cc(Cl)cc2C2C=CCC12` (centres undefined), the displacement was 78% (active).

Turning to `COc1ccccc1N1C(=O)C(=Cc2cccn2C)C(=O)NC1=S`, the displacement was 69.9% (active).

Consider `Cc1ccc(-c2ccccc2)n1-c1ccc(C(=O)O)cc1`, for which the displacement was -1.6% (inactive).

For `CC(C)(C)c1ccc(OCC(=O)O)cc1`, the displacement was 4.2% (inactive).

In the case of `O=C(O)COc1ccc(N2C(=O)C=CC2=O)cc1`, the displacement is 0.9% (inactive).

On to `COc1ccc(N2C(=O)NC(=O)/C(=C\c3cccc(OC)c3OC)C2=O)cc1`, for which the displacement is -4.3% (inactive).

In the case of `O=C1N=c2ccccc2=C1c1sc(=O)n(-c2ccc(O)cc2)c1O`, the displacement is -21.2% (inactive).

Take `CC1=NN(c2cccc(C(=O)O)c2)C(=O)/C1=C\c1ccco1`: the displacement is 6.9% (inactive).

`CCN(CC)CCCOc1c(Cl)cccc1Cl`: the displacement is 0.3% (inactive).

With `Cc1c(C(=O)Nc2ccc(-c3nc4cc(Cl)ccc4o3)cc2)cccc1[N+](=O)[O-]`, the displacement was -7% (inactive).

As for `O=C(O)CCN1C(=O)/C(=C/c2ccc(-c3ccc([N+](=O)[O-])cc3)o2)SC1=S`, the displacement is 1.7% (inactive).

As to `O=C1C(=O)N(CC2CCCO2)C(c2cccc([N+](=O)[O-])c2)/C1=C(/O)c1ccccc1` (centres undefined), the displacement was -4.4% (inactive).

`O=C1NC(=S)N/C1=C\c1ccc(-c2cccc([N+](=O)[O-])c2)o1`: the displacement was 0.3% (inactive).

Regarding `CCCn1c(=N)n(CC(=O)C(C)(C)C)c2ccccc21`, the displacement was 7.1% (inactive).

On to `Cc1cc(Cl)c2cc(C(=O)O)ccc2n1`, for which the displacement is 2.8% (inactive).

For the molecule `CC(=O)Nc1ccccc1NC(=O)COc1ccc(Cl)cc1C`, the displacement is -3.3% (inactive).

Regarding `COc1ccc(OC)c(NC2=NC3(CCCCC3)N=C(N)N2)c1`, the displacement is -6.7% (inactive) and 3.4% (inactive).

Turning to `O=C(CN(Cc1ccco1)C(=O)CNS(=O)(=O)c1ccccc1)NC1CCCCC1`, the displacement was 5.9% (inactive).

As to `NC(=O)c1c(NC(=O)CCN2C(=O)c3ccccc3C2=O)sc2c1CCC2`, the displacement is -3.3% (inactive).

As to `O=C(O)c1cccc(N2C(=O)c3ccc(Br)cc3C2=O)c1`, the displacement is -5.6% (inactive).

For `CCN(CC)C(=O)CSc1nnc(CCN)o1`, the displacement is -0.4% (inactive).

On to `C=CCN1C(=O)/C(=C\c2ccc(I)o2)C(=O)NC1=S`, for which the displacement is 0.9% (inactive).

With `CCOC(=O)c1c(C)nc(C)nc1NC(=O)c1ccccc1`, the displacement was 85.3% (active).
